Results reported in PubChem BioAssay (NCI).
Values joined by “and” are separate entries in the source; they are usually repeats but may differ in a detail not shown here. Equal entries are not always repeated. About 83,000 compounds went through this panel and 20% of them were active in at least one assay; those are over-represented in the sample as a whole.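 48-hour exposure, single concentration, 96-well plates; percent growth endpoint where 0 means no net growth. Active: below 10.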 Active and inactive are the calls of the source.

Tested on: M14 melanoma
Test: NCI-60 one-dose screen, 48 h (100 = growth as untreated, 0 = no growth, -100 = all killed)
Conditions: 10 µM unless noted
Experimental: Growth inhibition of the M14 human tumor cell line is measured as a screen for anti-cancer activity. Cells are grown in 96 well plates and exposed to the test compound for 48 hours. Compounds are tested at a single concentration, which is 10^-5 M for most compounds. The reported endpoint is percent growth (GI% or GIPRCNT), where numbers from 0 - 100% represent growth inhibition, and numbers from -100% - 0 represent cell death. For example, a value of 40 represents 60% growth inhibition. A value of 0 means no net growth occurred over the course of the experiment. A value of -40 indicates 40% of cells at the beginning of the experiment died by the end of the experiment. A value of -100 means all cells are dead at the end of the experiment.
NCI-60 Human Tumor Cell Lines Screen was performed using the standard one-dose NCI protocol, which is described in more detail at https://dtp.cancer.gov/discovery_development/nci-60/default.htm.
Compounds with GIPRCNT values below 10 were considered active. Activity score was based on GIPRCNT using the following formula: […]
Score is 0 for GIPRCNT values of 100 or above, 50 for GIPRCNT values of 0, and 100 for GIPRCNT values of -100.

Row | Structure (SMILES) | growth
1 | CC1CC(O)CC(C)(C)C1.CC1CC(O)CC(C)(C)C1.CC1CC(O)CC(C)(C)C1.CC1CC(O)CC(C)(C)C1.[Ti] (stereo not given) | 96% (inactive)
2 | COc1cc(C2c3cc4c(cc3C(OC(=O)C[n+]3ccccc3)C3COC(=O)C23)OCO4)cc(OC)c1OC (stereo not given) | 7.72% (active)
3 | COC(=O)c1nc(N)nc(C(=O)OC)c1C(=O)c1ccc(F)cc1 | 108% (inactive)
4 | CCc1ccccc1-n1[nH]c(C)c(C=N)c1=O | 109% (inactive)
5 | COc1ccc(/C=C/C(=O)O)cc1OC | 101% (inactive) and 106% (inactive)
6 | COc1ccc([N+](=O)[O-])cc1OC | 98.9% (inactive) and 113% (inactive)
7 | CC(C)(C)C1=CC(=O)C(C(C)(C)C)=CC1=O | 105% (inactive)
8 | ON=C(C1CCCCC1)C1CCCCC1 | 109% (inactive)
9 | CCOC(=O)c1ccc(C(=N)N)cc1 | 108% (inactive)
10 | O=C1c2ccccc2CN1c1ccccc1 | 100% (inactive)
11 | COc1cc([C@@H]2c3cc4c(cc3[C@H](O)[C@H]3COC(=O)[C@@H]23)OCO4)cc(OC)c1OC | 9.16% (active) and -73.8% (active)
12 | CC(=O)Oc1ccc(C2(c3ccc(OC(C)=O)cc3)C(=O)Nc3ccccc32)cc1 | 112% (inactive) and 99.4% (inactive)
13 | Cc1ccc(NC(=S)N/C=C(\c2ccccc2)S(=O)Cc2ccccc2)c(C)c1 (stereo not given) | 97.3% (inactive)
14 | O=C(c1ccccc1)C1(Br)CCCCC1 | 98.6% (inactive)
15 | CC(O)CCNC(c1ccccc1)C(O)c1ccccc1 (stereo not given) | 104% (inactive)
16 | O=[N+]([O-])c1cccc2ccc(N/N=C/c3ccccc3O)nc12 | 88.9% (inactive) and 107% (inactive)
17 | O=C(O)c1cccc(Br)c1 | 99.7% (inactive) and 103% (inactive)
18 | O=C(O)C(Cc1ccc(OS(=O)(=O)Cc2ccccc2)cc1)NS(=O)(=O)Cc1ccccc1 (stereo not given) | 113% (inactive) and 100% (inactive)
19 | CC(=O)Oc1ccc(C(c2ccc(OC(C)=O)cc2)c2ccccn2)cc1 | 95.1% (inactive) and 69.3% (inactive)
20 | CC(=O)Nc1cscc1NC(C)=O | 104% (inactive)

Row | Structure (SMILES) | growth
21 | Oc1cccnc1CN1CCOCC1 | 109% (inactive) and 103% (inactive)
22 | O=c1[nH]c(=S)[nH]n1C(=S)n1[nH]c(=S)[nH]c1=O | 105% (inactive)
23 | CCc1ccc(OC(=O)CCl)cc1 | 96.3% (inactive)
24 | CC1(CO)CCCC1NCCNC1CCCC1(C)CO (stereo not given) | 96.7% (inactive) and 103% (inactive)
25 | CC(=O)Nc1ccc2oc(=O)ccc2c1 | 100% (inactive)
26 | Nc1ccc2ccc(NS(=O)(=O)N3CCCCC3)cc2c1 | 11.2% (inactive)
27 | COc1ccc2oc3cc(NCCN(C)C)ccc3c(=O)c2c1 | 96.5% (inactive) and 76.7% (inactive)
28 | OC(CC(c1ccccc1)c1cccc2ccccc12)(c1ccccc1)c1ccccc1 (stereo not given) | 72.1% (inactive) and 77.2% (inactive)
29 | O=c1[nH]c(=O)c2[nH]c(=O)[nH]c2[nH]1 | 91.5% (inactive)
30 | Cc1nc2c(=O)[nH]c(=S)[nH]c2[nH]c1=O | 113% (inactive) and 110% (inactive)
31 | Cc1c(O)nc(N)[nH]c1=O | 98.5% (inactive)
32 | Cc1cc2ccccc2c2cc3ccccc3cc12 | 85.1% (inactive)
33 | CCOC(=O)C1=CC(=O)CC(C)(C)O1 | 99.6% (inactive) and 112% (inactive)
34 | CC1(C)CC(=O)NC1=O | 95% (inactive)
35 | COc1ccc(COC=O)cc1 | 104% (inactive)
36 | Nc1c(Cl)cc2c(c1Br)C(=O)c1ccccc1C2=O | 108% (inactive)
37 | N#Cc1ccc(/C=C/C(=O)c2ccccc2)cc1 | 98.6% (inactive) and 102% (inactive)
38 | O=[N+]([O-])c1ccc(N/N=C/C2CCCCCC2)c([N+](=O)[O-])c1 | 85.1% (inactive)
39 | Cc1cnc(N)s1 | 91.9% (inactive)
40 | O=[N+]([O-])c1ccc(NC2CCCCC2)nc1 | 105% (inactive) and 109% (inactive)
